These results are taken from ChEMBL document CHEMBL3988442, “University of Dundee, Small-Polar-MMV Screening Library” (2021).

Hit rate of the full screen: of about 48,000 compounds, about 13,000 (27%) showed an effect of 50% or more. Some of the results follow.

The subject of this test is Wolbachia pipientis. The experiment in a line: Anti-Wolbachia Cell-Based Screen. The arrangement: scale not given: in the data most compounds retested in dose-response had high values. The settings on record: 5 µM. It counts as functional.
For the compound `Cc1cnn(CC2CCCCN2C(=O)c2ccc(C#N)c(C)n2)c1` (stereo not drawn), the “Percent Effect” value is reported as 2.901%.
Take `CCc1cnc(N2CCC3(CC2)CCN(c2cnn(C)c2)C3=O)nc1`: the “Percent Effect” value is given as -11.71%.
Regarding `O=C(NCCSCc1cccs1)C1CCCN(C(=O)N2CCCC2)C1` (stereo not drawn), the “Percent Effect” value stood at -5.994%.
`Cc1nnc2n1CCN(Cc1csc(-c3ccc(F)cc3)n1)C2`: the “Percent Effect” value amounted to -7.701%.
On to `O=c1ccc2c(n1CC1CC1)CCC(NS(=O)(=O)C1CC1)C2` (stereo not drawn), for which the “Percent Effect” value amounted to -36.22%.
`CCOc1ncccc1CNC(=O)N1CCCC1c1ccncc1` (stereo not drawn): the “Percent Effect” value came to 0.3129%.
The same measure for `CCn1ccnc1-c1nccn1-c1ccccc1CN1CCOCC1`: -5.226%; for `O=C(CCc1cc2n(n1)CCCN(C(=O)c1ccccn1)C2)NC1CC1`: 1.644%; for `CSCCC(O)C(=O)N1CCN(Cc2cccc(Cl)c2)CC1` (stereo not drawn): 8.238%.
In the case of `CC(C)(C)C(=O)N1C[C@H](c2ccsc2)[C@H]2CN(C3CCCC3)CC[C@H]21.Cl`, the “Percent Effect” value is given as 191.9%.
The same measure for `Cc1nc(CN(C)C(=O)Nc2cccc(COC(C)C)c2)no1`: -5.04%.
For `COCCN(CCc1ccccc1)Cc1nc2c(cnn2C)c(=O)[nH]1`, the “Percent Effect” value is on record as 10.98%.
As to `Cc1cc(C)n(C2CCCN(C(=O)c3cn4cccnc4n3)C2)n1` (stereo not drawn), the “Percent Effect” value is listed as 140.9%.
In the case of `COCCn1ccc2c(NC(=O)c3n[nH]c4c3CCCC4)cccc21`, the “Percent Effect” value is reported as 111.2%.
Turning to `CC(C)(C)C(=O)N1CCC(n2nc(-c3ccco3)ccc2=O)CC1`, the “Percent Effect” value stood at 101.2%.
In the case of `CCc1cccc(NS(=O)(=O)c2cc3c(c(C(=O)O)c2)OCCO3)c1`, the “Percent Effect” value came to 10.09%.
As for `c1cncc(-c2nnc(C3(c4ccc5c(c4)OCO5)CCOCC3)o2)c1`, the “Percent Effect” value is recorded as 0.6275%.
Regarding `Cc1nc2cc(F)cc(C(=O)N3CCN(CC(C)O)CC3)c2nc1C` (stereo not drawn), the “Percent Effect” value is reported as -10.08%.
For `CC(C)Cc1noc(CN2CCN(CCO)CC2)n1`, the “Percent Effect” value was -13.58%.
Take `Cn1c(CN2CCCc3cc(F)cc(F)c32)cc(=O)n(C)c1=O`: the “Percent Effect” value is 98.13%.
As to `CN1CC(=O)N(c2cnn(C)c2)CC12CCN(Cc1ccccc1)C2.O=C(O)C(F)(F)F.O=C(O)C(F)(F)F` (stereo not drawn), the “Percent Effect” value is given as -7.753%.
Turning to `O=C(Cc1ccc(F)cc1Cl)N[C@@H]1CCNC[C@H]1O`, the “Percent Effect” value is listed as 6.286%.
In the case of `O=C(c1ccc(C2CCCN2)s1)N1CCN(C(=O)N2CCOCC2)CC1` (stereo not drawn), the “Percent Effect” value turned out to be 14.1%.
Take `CNC(=O)CCc1cc(C)nc(C2CCN(CC(=O)N(C)C)CC2)c1`: the “Percent Effect” value is 129.2%.
With `CCOc1ccc(C(=O)N(Cc2cnn(C)c2)C(C)C)cc1OCC`, the “Percent Effect” value was 111.9%.
In the case of `Cc1cnn(CC2CN(CCCS(C)(=O)=O)CCO2)c1` (stereo not drawn), the “Percent Effect” value was -24.88%.
With `CNC(=O)c1cccc(NC(=O)NCc2ccccc2)c1C`, the “Percent Effect” value was 3.946%.
For the compound `O=C(NCC(F)(F)C(F)F)c1cccnc1`, the “Percent Effect” value is -7.591%.
With `Cc1cnc(CN(C)CC2CCCN2c2cccnn2)cn1` (stereo not drawn), the “Percent Effect” value is reported as -5.64%.
On to `CCS(=O)(=O)N1CCc2cc(C(=O)NC)c(NCC(C)C)nc2CC1`, for which the “Percent Effect” value worked out at -9.983%.
Consider `CN(C)C(=O)CN1C[C@@H]2CC[C@H](C1)N(Cc1ccc(Cl)cc1Cl)C2`, for which the “Percent Effect” value was -35.05%.
`CC(C)Oc1ncccc1CNC(=O)NC(C)c1cccs1` (stereo not drawn): the “Percent Effect” value was 104.4%.
Turning to `O=C(NCc1cnc2n1CCN(Cc1nccs1)CC2)C1CCC1.O=C(O)C(F)(F)F`, the “Percent Effect” value amounted to 95.25%.
For `O=C(CCc1ccncc1)Nc1ccc(OCC2CC2)cc1`, the “Percent Effect” value came to 33.82%.
For `Cn1cc(Br)cc(NC(=O)CC(C)(C)C)c1=O`, the “Percent Effect” value is listed as 3.241%.
Consider `CCC(CC)c1cc(CNC(=O)N2CCCC(c3ncc[nH]3)C2)on1` (stereo not drawn), for which the “Percent Effect” value is listed as -2.928%.
Consider `Cc1cnc(C(=O)N2CCN(C(=O)C(C)C)[C@@H]3CS(=O)(=O)C[C@@H]32)cn1`, for which the “Percent Effect” value is on record as -9.288%.
Regarding `CCc1nnc2n1CCN(CCC(=O)Nc1cc(C)on1)C2`, the “Percent Effect” value is reported as -8.821%.
Turning to `Cc1cnn(CC2CCCN2Cc2nnc(-c3ccccc3)o2)c1` (stereo not drawn), the “Percent Effect” value worked out at 97.7%.
Take `O=C(CN1CCc2ccccc21)NCc1ccc(Cl)cc1`: the “Percent Effect” value is reported as -3.042%.
On to `CCc1ccc(CN2CCN(c3ccc(C#N)cc3)C(=O)C2)nc1`, for which the “Percent Effect” value is -14.58%.
Take `COc1c(C2CCCN2Cc2nccn2C)c(C)nn1C` (stereo not drawn): the “Percent Effect” value is 8.453%.
The figure for `Cc1cc2n(n1)CC(CNC1CCN(c3ccc(F)cc3)CC1)CN2` (stereo not drawn) is 8.147%; for `O=C(c1ccoc1)N1CCc2ncnc(NCc3ccccn3)c2CC1` it is 2.356%; for `O=C(c1cccnc1)N1CCCC(c2cc(C(F)F)n3ncnc3n2)C1` (stereo not drawn) it is 1.815%.
The figure for `COC(=O)CCNC(=O)c1c[nH]cc1-c1cccc(OC)c1` is 3.352%; for `Cc1ccc(CNC(=O)C2CCNC(=O)C2)c(OCCC(C)C)c1` (stereo not drawn) it is 103.9%.
The figure for `CN1CC[C@]2(CN(S(C)(=O)=O)C[C@H]2c2ccccc2)C1=O` is 102.2%.
As to `c1n[nH]cc1CCCN1CCC(OC2CCCCC2)CC1`, the “Percent Effect” value was 7.391%.
With `Cc1nc(CN2CC[C@H]3[C@H]2CCN3c2nncs2)cs1.O=C(O)C(F)(F)F.O=C(O)C(F)(F)F`, the “Percent Effect” value is given as 10.04%.
For the compound `Cc1cc(C(F)(F)F)nc(CNC(=O)CCC2CCCN(C)C2)n1` (stereo not drawn), the “Percent Effect” value is recorded as 9.588%.
Consider `CCn1ncnc1CN1CCc2[nH]cnc2C1c1ccccn1` (stereo not drawn), for which the “Percent Effect” value was -9.23%.
As to `CN(C)C(=O)N1CCC2(CCCN(CCOc3ccccc3)C2)C1.O=C(O)C(F)(F)F` (stereo not drawn), the “Percent Effect” value is listed as 102.1%.
